Bioassay records deposited in PubChem by National Center for Advancing Translational Sciences (NCATS).
ELG1 genotox = inducers of genotoxicity in HEK293T ELG1-luciferase cells; HEK293T ELG1-luciferase reporter, luminescence, 16 h; Potency, µM (doses to about 46 µM), for inactives: at the highest dose activity change, positive = activation, actives largely listed as activators; 1.3% of 330,000 active; note: % of control where 0% means no effect; nearly all actives have a fitted effect of over 60% in size
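Quantitative HTS format in 1536-well plates. HEK293T ELG1-luciferase reporter cells receive test compound and are incubated 16 hr at 37 °C, 5% CO2; ONE-Glo added, 30 min room temperature, then luminescence read.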
Rab9 prom act = activates the Rab9 promoter; Potency, µM (doses to about 9.22 µM), for the others: at the highest dose activation, negative = inhibition, actives largely listed as activators; Huh7 Rab9 promoter-luciferase reporter, luminescence, 24 h; 2.8% of 320,000 active; note: % of control where 0% means no effect; nearly all actives have a fitted effect of over 60% in size
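Cell-based reporter: Huh7 stable for Rab9 promoter-driven luciferase, plated in reduced-serum medium with 10% FBS at 1500 cells/well, compound-treated 24 h at 37 °C, luminescence read after 10 min reagent.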
NPC1 promoter act = activators of NPC1 promoter; Potency, µM (titrated, usually from 9.22 µM), for the others: top-dose activation, actives largely listed as activators; 2.4% of 320,000 active; Huh7 NPC1 promoter luciferase reporter, 24 h; note: % of control where 0% means no effect; nearly all actives have a fitted effect of over 60% in size
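Quantitative HTS used a cell-based reporter: Huh7 cells stably bearing the NPC1 promoter upstream of luciferase were treated with compounds for 24 h, and promoter activation was read as luminescence.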
SMN2 splice enh = SMN2 splice variant enhancement. HEK293 SMN2-luciferase splicing reporter, luminescence, 30-36 h. Potency, µM (titrated, usually from 46.1 µM), for the others: at the top dose activity change, positive = activation, usual class: activators. 2.8% of 210,000 active. AID 1458; note: % of control where 0% means no effect; nearly all actives have a fitted effect of over 55% in size
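HEK293 cells carry an SMN2 minigene-luciferase reporter in which exon 7 inclusion puts luciferase in frame. Cells were seeded at 2000 cells/well, attached for 10-12 hours, then exposed to compounds for 30-36 hours at 37C before ONE-Glo luminescence.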
FLuc counter = counter-screen for miR-21 project: firefly luciferase inhibitors or activators; 6.9% of 360,000 active; purified FLuc, Km substrates, luminescence inhibition; AID 588342; Potency, µM (titrated, usually from 57.5 µM), for inactives: at the highest dose activity change, negative = inhibition, hits mostly inhibitors; P08659;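 note: plate controls were vehicle for no effect and reference inhibitor for full effect; nearly all actives have a fitted effect of over 55% in size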
Target sequence (P08659 whole entry, looked up): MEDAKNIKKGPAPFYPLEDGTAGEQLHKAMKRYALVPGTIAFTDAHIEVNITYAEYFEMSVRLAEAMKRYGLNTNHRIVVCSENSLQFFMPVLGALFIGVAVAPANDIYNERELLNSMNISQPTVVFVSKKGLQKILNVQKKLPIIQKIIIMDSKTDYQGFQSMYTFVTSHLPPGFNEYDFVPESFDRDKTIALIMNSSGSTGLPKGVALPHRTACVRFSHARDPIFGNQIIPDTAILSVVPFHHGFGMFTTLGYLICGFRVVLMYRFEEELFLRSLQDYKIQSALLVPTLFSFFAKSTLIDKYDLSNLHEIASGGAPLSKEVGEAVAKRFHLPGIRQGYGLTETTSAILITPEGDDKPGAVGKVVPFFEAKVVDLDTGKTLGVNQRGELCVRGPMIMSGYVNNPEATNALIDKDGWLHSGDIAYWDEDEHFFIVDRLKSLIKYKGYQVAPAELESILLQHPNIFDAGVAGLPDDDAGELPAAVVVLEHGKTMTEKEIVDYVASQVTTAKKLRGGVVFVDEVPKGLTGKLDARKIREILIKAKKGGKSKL
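Purified P. pyralis luciferase (10nM final) with 10uM D-luciferin and 10uM ATP (Km levels) in 50mM Tris acetate pH 7.5, 10mM Mg acetate, 0.01% Tween-20, 0.05% BSA; qHTS 6-point titration, ~60 µM downward; luminescence read.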
uPA generation = inhibitors of cell surface uPA generation; cell surface uPA generation assay, qHTS; Potency, µM (titrated, usually from 38.3 µM), for inactives: at the highest dose activity change, negative = inhibition, actives largely listed as inhibitors; 0.31% of 330,000 active; active = well fitted inhibition curve with a large enough effect; inconclusive = small, poorly fitted or top-dose-only effect; inactive = no such curve, though single readings can be large or run the other way; tested in mouse RAW 264.7 cells; note: % is set by controls: 0 for no effect and ±100 for the full control effect; nearly all actives have a fitted effect of over 55% in size
* hit, by the source's call; [ ] = another dose, or the depositor's remark. Shown are actives, neighbours in structure and some others; about 7.3% of the full set was active somewhere. Unless noted, calls come from the whole dose curve; as a rule, active = well fitted curve in the direction sought with a large enough effect; inconclusive = small, poorly fitted or top-dose-only effect, or another doubt; inactive = no such curve, though single readings can be large; an effect the other way counts as inactive or inconclusive. Potency is the fitted concentration of half-maximal effect.

What do the screens show for `Cc1ccc(Nc2cc(-n3nc(C)cc3C)ncn2)c(C)c1`?
ELG1 genotox: -5.5%; Rab9 prom act: -3.2%; NPC1 promoter act: 0.2%; SMN2 splice enh: -20.5%; FLuc counter: 1.2%; uPA generation: -4.9%

What do the screens show for `COc1ccc(C(=O)OCC(=O)NC2CC2)cc1[N+](=O)[O-]`?
ELG1 genotox: 1.7%; Rab9 prom act: 0.4%; NPC1 promoter act: -2.0%; SMN2 splice enh: 5.62µM*; FLuc counter: 7.8%; uPA generation: -14.1%

Results for COc1ccccc1NC(=O)C1CCN(S(=O)(=O)c2ccc3[nH]c4c(c3c2)CCCCC4)CC1 ?
FLuc counter: -4.8%

What do the screens show for `COC(=O)c1ccc(COC(=O)c2cccnc2Cl)cc1`?
ELG1 genotox: inconclusive; Rab9 prom act: 22.6%; NPC1 promoter act: 14.3%; FLuc counter: inconclusive; uPA generation: -0.8%

Results for COc1ccc(/C(=N\Nc2ccccc2C(=O)O)c2ccccc2)cc1 ?
ELG1 genotox: 11.6%; Rab9 prom act: 25.6%; NPC1 promoter act: 16.9%; SMN2 splice enh: -31.3%; FLuc counter: 9.53µM*; uPA generation: -12.2%

How did CCc1ccc(S(=O)(=O)c2nnn3c2nc(N2CCCC2)c2sccc23)cc1 do in these assays?
FLuc counter: 0.1%

How did CCOc1ccccc1NC(=O)C1CCN(C(=O)c2cccs2)CC1 do in these assays?
ELG1 genotox: -4.0%; Rab9 prom act: -5.1%; NPC1 promoter act: -2.5%; SMN2 splice enh: -15.7%; FLuc counter: -1.0%; uPA generation: 3.3%

What do the screens show for `Cc1ccc(OCc2n[nH]c(=S)n2-c2ccc(Br)cc2)cc1`?
ELG1 genotox: -2.6%; Rab9 prom act: -0.7%; NPC1 promoter act: -1.9%; FLuc counter: -1.1%; uPA generation: 11.3%

Results for O=C(NCCc1ccccc1)c1ccccc1F ?
ELG1 genotox: inconclusive; Rab9 prom act: 0.282µM*; NPC1 promoter act: 0.631µM*; FLuc counter: inconclusive; uPA generation: -5.9%

What do the screens show for `O=C(/C=C/c1ccccc1Cl)Nc1cccc(O)c1`?
ELG1 genotox: inconclusive; Rab9 prom act: inconclusive; NPC1 promoter act: inconclusive; SMN2 splice enh: inconclusive; FLuc counter: 1.07µM*; uPA generation: 4.47µM*

Results for O=C(CNC(=O)c1cccs1)Nc1ccc2c(c1)OCCO2 ?
ELG1 genotox: 1.64µM*; Rab9 prom act: 1.12µM*; NPC1 promoter act: 1.26µM*; FLuc counter: 6.01µM*; uPA generation: inconclusive

What do the screens show for `COC(=O)c1sc(NC(=O)c2ccc([N+](=O)[O-])o2)c(C#N)c1C`?
ELG1 genotox: -7.6%; Rab9 prom act: -9.4%; NPC1 promoter act: -1.1%; FLuc counter: 26.9µM*; uPA generation: -17.4%

What do the screens show for `Cc1cc(C(=O)Nc2cccc(-c3ccc(N4CCOCC4)nn3)c2)ccc1[N+](=O)[O-]`?
ELG1 genotox: -0.4%; Rab9 prom act: inconclusive; NPC1 promoter act: inconclusive; FLuc counter: 2.69µM*; uPA generation: -7.5%

Results for CCOc1ccc(-c2ccc(SCc3ccccn3)nn2)cc1 ?
ELG1 genotox: -6.6%; Rab9 prom act: inconclusive; NPC1 promoter act: inconclusive; SMN2 splice enh: 15.7%; FLuc counter: 13.5µM*; uPA generation: -1.4%

What do the screens show for `COc1ccc(C(=O)c2ccc(CC#N)s2)cc1`?
ELG1 genotox: inconclusive; Rab9 prom act: inconclusive; NPC1 promoter act: inconclusive; SMN2 splice enh: 12.6µM*; FLuc counter: 12µM*; uPA generation: 2.0%

Results for O=C(NC1CCCCC1)c1ccc(CSc2nc3ccncc3n2Cc2ccccc2F)cc1 ?
SMN2 splice enh: 6.7%; FLuc counter: inconclusive

What do the screens show for `CCOC(=O)Cc1csc(NC(=O)COc2ccc3c(c2)CCC3)n1`?
ELG1 genotox: 4.1%; Rab9 prom act: 0.4%; NPC1 promoter act: -0.7%; FLuc counter: 12µM*; uPA generation: 4.6%

Results for CCOc1ccc(CN(C(=O)c2nc(SC)ncc2Cl)C2CCS(=O)(=O)C2)cc1 (centres undefined) ?
SMN2 splice enh: 3.5%; FLuc counter: 3.5%

Results for COc1ccc(/C=C/C(=O)NC(=S)Nc2cc([N+](=O)[O-])ccc2O)cc1OC ?
ELG1 genotox: 1.6%; Rab9 prom act: 0.7%; NPC1 promoter act: -0.6%; SMN2 splice enh: 2.7%; FLuc counter: 7.57µM*; uPA generation: -7.1%

How did CCCCOC(=O)c1cccc(NC(=O)c2cc3ccccc3o2)c1 do in these assays?
SMN2 splice enh: 3.55µM*; FLuc counter: 8.49µM*

How did Cc1nnc(NC(=O)c2cccc(NC(=O)C(C)C)c2)s1 do in these assays?
ELG1 genotox: 4.5%; Rab9 prom act: 5.1%; NPC1 promoter act: 4.1%; SMN2 splice enh: 5.9%; FLuc counter: -15.8%; uPA generation: -1.0%

Results for CCCNC(=O)c1n[nH]c(=O)c2ccccc12 ?
ELG1 genotox: 3.0%; Rab9 prom act: -1.1%; NPC1 promoter act: 1.2%; FLuc counter: 1.6%; uPA generation: 1.9%

How did Cc1ccc(/C=N/NC(=O)c2ccc(Cn3cc([N+](=O)[O-])cn3)o2)cc1 do in these assays?
ELG1 genotox: 1.9%; Rab9 prom act: -6.1%; NPC1 promoter act: 0.3%; SMN2 splice enh: 15.7%; FLuc counter: inconclusive; uPA generation: -0.8%

Results for Cc1ccccc1C(=O)N(Cc1sccc1C)C1CCS(=O)(=O)C1 (centres undefined) ?
SMN2 splice enh: 5.9%; FLuc counter: -4.4%

How did O=C(/C=C/c1ccco1)Nc1nnc(-c2ccco2)s1 do in these assays?
ELG1 genotox: 5.4%; Rab9 prom act: 19.5%; NPC1 promoter act: 0.2%; FLuc counter: 0.4%; uPA generation: inconclusive

How did Cc1ccc(-c2cn3nc(C)c(C)nc3n2)cc1 do in these assays?
ELG1 genotox: inconclusive; Rab9 prom act: 0.178µM*; NPC1 promoter act: inconclusive; SMN2 splice enh: 0.501µM*; FLuc counter: 0.675µM*; uPA generation: -6.7%

What do the screens show for `COc1ccc(C2Nc3ccccc3C(=O)N2c2ccc(C)cc2)cc1COc1ccccn1` (centres undefined)?
ELG1 genotox: inconclusive; Rab9 prom act: 3.16µM*; NPC1 promoter act: 3.16µM*; SMN2 splice enh: 11.2µM*; FLuc counter: inconclusive; uPA generation: 0.3%

What do the screens show for `O=C(CSc1ncccc1-c1nc2ccccc2[nH]1)N1CCN(c2ccccc2F)CC1`?
ELG1 genotox: -2.4%; Rab9 prom act: 20.7%; NPC1 promoter act: -11.1%; SMN2 splice enh: -19.3%; FLuc counter: 19µM*; uPA generation: 3.8%

How did C[N+](C)(N)Cc1csc(-c2ccc(Cl)cc2)n1 do in these assays?
SMN2 splice enh: -6.3%[9.22 µM]

Results for CCN(CC)S(=O)(=O)c1ccc(NC(=O)c2ccccn2)cc1 ?
ELG1 genotox: 14.6µM*; Rab9 prom act: inconclusive; NPC1 promoter act: inconclusive; SMN2 splice enh: 7.3%; FLuc counter: 15.1µM*; uPA generation: 1.5%

Results for O=C(CCCc1ccccc1)Nc1cccc(C(=O)O)c1 ?
ELG1 genotox: 0.5%; Rab9 prom act: 0.251µM*; NPC1 promoter act: 0.316µM*; SMN2 splice enh: 1.58µM*; FLuc counter: 0.379µM*; uPA generation: 4.1%
